Data on 107 sequences can be found in PubChem BioAssay AID1508600 (Functional Genomics Laboratory (NCATS/FGL), 2020).

In all, about 53,000 sequences went through this assay and about 3,700 (7%) were called active.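 Rule for the calls: active = gene knockdowns whose robust z-score for IL-1 alpha signal is at least 2 or at most -2, so actives lie on both sides; inactive = the rest.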 The full list was thinned out, with actives kept by preference.

A short description of this test: Components of the Cytosolic LPS Sensing Pathway: Gene Identification via Genome-wide siRNA Screen.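 Note: robust z of the log signal after scaling to non-targeting control siRNA wells of the plate.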 The note with it: RAW264.7 macrophages, IL-1a HTRF, actives lie on both sides, screened at 100 nM (by protocol), cells primed 5 h with Pam3CSK4 first. The procedure, abridged: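 Cells (RAW264.7, 1×10^4 per well) were transfected with siRNA at 100 nM and cultured 48h at 37 degrees C. Pam3CSK4 was added for 5 hours; LipidA transfection followed for 24 hour. IL-1a was then measured by HTRF.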
(In general: Time-resolved FRET reads energy transfer from a long-lived donor to a nearby acceptor.)
Turning to GGCCAAAGUCCAUUCAUUCTT against Olfr1120, the z-score was 1.31 (inactive). The figure for GUUACUGCGUGGACUGUGUTT against C730034F03Rik is -0.0785 (inactive); for GGUCCUAGGCCUACUCAUCTT against Cd46 it is -0.318 (inactive).

For CCUGCUUGCCAACACCAUATT against Slc39a13, the z-score was -2.2 (active).

For the sequence GGUUUUUGUGGCUGAUCUUTT against Zfp711, the z-score was -0.545 (inactive). As for GGCAAUGCUGUCCUACUAUTT against Map2k5, the z-score was -1.19 (inactive). To GGCAUACCGGAAACUUGCCTT against Dnajb13 belongs -0.266 (inactive); to GGAGAAGACUUGUAACAAATT against Hacd4, 5.28 (active). The figure for CGUGUGUGUCAUGUUACGGTT against Dusp2 is -0.901 (inactive); for CCAUAUUUGAAGAAGUCCATT against Espl1 it is -0.325 (inactive); for CCCAGCAGAAUAACUGCCATT against Pantr1 it is 2.55 (active). Regarding GGGUAUCAACCACUUUUUUTT against Serping1, the z-score was 2 (inactive). On to GGCAUCCAAUCCUGUGGAGTT against Bcl11a, for which the z-score is -0.62 (inactive).

On to GGGAUUUCUGGAGAAAAUGTT against Csta2, for which the z-score was -0.872 (inactive). In the case of CCCAGUUGGUGUUUAUAUATT against Ppp3cb, the z-score was 0.115 (inactive). For the sequence GGGAAAUGUUUUCCAAAGATT against Tep1, the z-score was 0.776 (inactive).

CGAAAUCCUAGUUUCGUCCTT against Spns1: the z-score is 3.29 (active). On to GCAUUCAUACAUGUAACAGTT against Wdr70, for which the z-score was 0.336 (inactive). To GGCACACUUGAGAAGACACTT against Cul5 belongs -0.601 (inactive).

Turning to GGAAUUAUUCAGCAAGACUTT against Cdrt4, the z-score was -0.636 (inactive). In the case of CCACCUUUAUUCAAAAUCGTT against Mmp20, the z-score was -0.451 (inactive).

As for GGUACAACAGACUAUGCAATT against Snai1, the z-score is 0.886 (inactive). With CCGCUACCAGAUAAACUCGTT against BC053393, the z-score is 0.984 (inactive). As to GGGUGAAAAAGGAAUAAAGTT against Col7a1, the z-score is 0.344 (inactive). Turning to GGAAAGAGCAAACAGUUCCTT against Il1f6, the z-score is -2.09 (active). The figure for GCCUGAAUCCGCCACAUUGTT against Cx3cl1 is 1.6 (inactive); for GGGAAGAUCUUCAGGAAAATT against Cbr3 it is 1.1 (inactive); for CGUAAGUCAGUGAUGCUAUTT against Srp19 it is 1.38 (inactive). The figure for GCCAUCUUCGGUCAACUCUTT against Olfr969 is -2.87 (active); for CCAGUAAACCUACAUGUUCTT against Htr3b it is -0.024 (inactive).

Regarding GCUUUACGAUACUCCAUAUTT against Shd, the z-score was -0.506 (inactive). With GCAUUCAAUCUGCAGAGGGTT against Olfr888, the z-score was -2.48 (active). As for GGGAAUCUUUAUCAGUGAGTT against Insc, the z-score is 0.429 (inactive). On to GGAAAGAUGAGACCACCCGTT against Stau1, for which the z-score was -0.582 (inactive). In the case of GGCCCACAGGAACAUCCUATT against Zbtb8b, the z-score was -0.134 (inactive).

With GGCUGAUCUCUUUUGCCAGTT against Reg2, the z-score is 0.00409 (inactive). To GGAAGAAGCAGGUGAUUAATT against Grb14 belongs -1.24 (inactive). Consider GGAACAAGCAAGUCAAACATT against Olfr770, for which the z-score is 2.24 (active). Take GGGUAUGAUAUGUUAAUGATT against Ndufaf7: the z-score is -0.434 (inactive). Consider GGCUAAUUCUCAAAGAGAUTT against Dnttip2, for which the z-score is -1.87 (inactive). Regarding GCAGUAACUGUGUCAAAAUTT against Zan, the z-score is 0.879 (inactive). Regarding GGUGAUGUCAAGAGUUUUCTT against Hacd2, the z-score is 3.56 (active). In the case of GCAUAGCAGGAAGGCCUUGTT against Htr6, the z-score was 0.183 (inactive). As to GGUCAUCCUUGCCAAUCUCTT against Olfr686, the z-score is -2.11 (active). GCUGUGCAAGGUGAGGAAATT against Rps4l: the z-score was 1.25 (inactive). Regarding GGAUGUGAAACAUGCUUUUTT against Olfr1030, the z-score was 0.536 (inactive). With GGACCUAAAGAUAAUAAGUTT against Pex3, the z-score was -0.481 (inactive).

Consider GGAAUGUAACUGAAAGACUTT against Myo1c, for which the z-score is 0.486 (inactive). GGCAGAACACAGUUCGAUCTT against Tbcb: the z-score is 0.165 (inactive). As for GGUGUGCAUCAAGCGACUGTT against Cacng6, the z-score is 2.1 (active).

For GGCUGUUUCCAAAAAGAAGTT against H1f5, the z-score was -1.14 (inactive). To GGCAGAAUGGGAAAUGUAUTT against Htr7 belongs -0.841 (inactive). Turning to “GCAACACACUGCUUCCUGGTT against Tmem19”, the z-score was -1.38 (inactive). Turning to CGCAAGGACCGAUCUGAUGTT against Rnps1, the z-score is -2.41 (active). To GGCCAUGAGGAAAACAAGATT against Coro7 belongs -1.01 (inactive); to GGCAGAGCUUGGAGUAUCUTT against Gtpbp4, 1.31 (inactive); to CGUCAUAAAGAAUAGUUCCTT against Ncoa4, 0.965 (inactive). The figure for GCAUCGUUAUGCGCCUCACTT against Neurog2 is 0.297 (inactive). Regarding GUUGUGUUCUGAUUGUUUUTT against Olfr1020, the z-score was 2.03 (active).

For the sequence CCAGCUAUGUGUAUAAACCTT against Ppid, the z-score was -0.045 (inactive). For the sequence GGAGUAGCUGUUCUAAUUGTT against Scamp5, the z-score was -1.65 (inactive). As to GGGAUUGAGGGAGAUUUUCTT against Tedc2, the z-score was -0.206 (inactive). The figure for GUGCCUUUGUGGUCUUCCUTT against Tmem179 is -1.16 (inactive); for GCCGCUACACAUCAAACCATT against Zc3h3 it is -0.336 (inactive); for GGGAUACUUUUUAUUCAGGTT against Nmu it is -0.0461 (inactive). To GGAAGACUUGGCUACACAATT against Rab40c belongs -1.04 (inactive); to GUUCCUGUUCCACUACUGCTT against Sts, -2.32 (active).

GGAUCUGAAGACAUGGAGATT against H2-M1: the z-score was 0.659 (inactive). On to GGAUAUUCAAAUGGGUGCCTT against Bcl7b, for which the z-score is 0.538 (inactive). The figure for GGAGACAAUGGACAAGAAGTT against Dnal4 is 0.272 (inactive); for GCUACACCGUAACAUGCUATT against Zer1 it is 2.19 (active); for GGAAGAACAGAGGCAGAAGTT against Trpv3 it is -0.629 (inactive). With GGUUAUCUUCUUGACAGAATT against Nmur2, the z-score was 1.42 (inactive). To GGUUAAAGUCCUUCAGUAUTT against Tubb3 belongs 2.83 (active). Turning to GGGAAAGGAUUUUUACAUUTT against Ctdsp1, the z-score is 1.83 (inactive).

On to GCACAAUGGAAGGUGUCCUTT against Tas2r114, for which the z-score was 0.597 (inactive). The figure for GCGAAAGAUAUUGUGGAAGTT against Dixdc1 is -0.511 (inactive); for GGUGUCUACUCUGAGUUGCTT against Pan2 it is 1.94 (inactive); for GGAAGUGGUGGAACUCCUGTT against Tmem215 it is -2.65 (active).

As for GCGCUAGAAGGCCAGAUAUTT against Orm3, the z-score is -0.155 (inactive). For CCGCAAAGUGAGCAAGGUGTT against Id1, the z-score was -0.63 (inactive). As to GGAAGAGGUGAAUGAUAAATT against Bmi1, the z-score is 1.51 (inactive).

For the sequence “GCCAGAGUGUCGAAUAUCATT against Dll4”, the z-score was -0.417 (inactive).

With CCUCUUAUAUGCAUGUGGCTT against Olfr410, the z-score was -2.13 (active). Consider CCAAAGAGAUAUCCCUCCCTT against Olfr1350, for which the z-score is -0.283 (inactive). As for GGAGUUUAUGAAAUUCAACTT against Fcgrt, the z-score was 1.34 (inactive).

Take GGGCUUCAACACUGAGAAGTT against Arl4d: the z-score was -1.04 (inactive).

As to GCCUAAAAACUCUAAAUCUTT against Mmut, the z-score was -0.0189 (inactive). For the sequence GGAAGAAAGAAUUGAACUUTT against Add3, the z-score is 1.02 (inactive). As to GGACAGCUACCUCAUCCAUTT against Lpcat3, the z-score was 2.08 (active). For the sequence GCCCUUGCACUAUUUUUCCTT against Olfr1218, the z-score was 0.902 (inactive). Consider GCUUGAUGACUACCACUGATT against Rrp36, for which the z-score was 0.496 (inactive). Take “GGACUUGUCCGCUCAUUGGTT against Usp54”: the z-score was -1.13 (inactive). Take GCCACACUUAAGUCAGACCTT against Tprn: the z-score was 0.597 (inactive). Consider GCCCUUAAUUGAACAAAUATT against Otud7b, for which the z-score was 0.0529 (inactive). In the case of GGCUGGUUUAUUUGUGGACTT against Cemip2, the z-score is 0.574 (inactive). On to CCUUCACAUAAGUUUCUGUTT against Nuak2, for which the z-score was 0.575 (inactive).

Turning to GGAUGACAUGUCAUCAAAGTT against Vmn1r89, the z-score was -1.38 (inactive). To GGAAUUGGAUGUGAGCAACTT against Vasn belongs 0.586 (inactive); to GCACGAGAGACAUUUCUCCTT against Kat7, -2.32 (active).

For the sequence GGAUCUCGCUGGCAAUAAUTT against Gpr45, the z-score is -0.222 (inactive). Consider GGCAGCUGUUAUGCUUUUCTT against Cd302, for which the z-score is 0.822 (inactive). GGAGUUGAGCAAGACCAAGTT against Ccdc102a: the z-score is 0.628 (inactive). Regarding GGUGACUUCCACUCUAACUTT against Sohlh2, the z-score is -2.57 (active). With GGAAAAAAAAGUCUUCCUATT against Ttll6, the z-score is -0.0777 (inactive). Turning to GGACCAAAGAUGCAUCAGUTT against Zfyve16, the z-score was -0.788 (inactive). With GGACCAUUCUGAAGAGCAGTT against Il5ra, the z-score is 0.867 (inactive).
